In PubChem BioAssay AID1159580 (chemical genetic matrix, 2015):
Among all 5,500 compounds or so, about 2,000 (36%) were called active. About 18% were inconclusive and are not listed. Some of the results follow. Unmarked numbers belong to inactive results. No stated cut-off is given here; in the data, active means normalized growth mostly below about 0.91 (no sharp cut-off); inconclusive means no clear call, values can overlap the other calls; inactive means mostly above about 0.92.

Experiment: chemical genetic growth profiling, strain panel (AID 1159580);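 further: tested at 20 µM; growth read once vehicle control cultures reached saturation at 30 °C; 1 = growth at the plate median or of vehicle wells; lower values mean less growth of the strain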
Conditions: S. cerevisiae deletion strains, growth OD

With `O=C1C=CC(=O)c2c(O)c(Cl)c(Cl)c(O)c21` the normalized growth (locus YAL021C, strain ccr4, hits give low values) was 0.0743 (active), the normalized growth (locus YAL026C, strain drs2, hits give low values) was 0.0712 (active) and the normalized growth (locus YAL030W, strain snc1, hits give low values) was 0.065 (active). For the same compound, the normalized growth (locus YBL061C, strain skt5, hits give low values) was 0.0691 (active), the normalized growth (locus YBR009C, strain hhf1, hits give low values) was 0.0757 (active) and the normalized growth (locus YBR023C, strain chs3, hits give low values) was 0.0713 (active). For the same compound, the normalized growth (locus YBR171W, strain sec66, hits give low values) was 0.0854 (active), the normalized growth (locus YBR231C, strain swc5, hits give low values) was 0.0695 (active) and the normalized growth (locus YBR279W, strain paf1, hits give low values) was 0.0653 (active). The normalized growth (locus YCL011C, strain gbp2, hits give low values) was 0.0661 (active), the normalized growth (locus YCL016C, strain dcc1, hits give low values) was 0.0723 (active) and the normalized growth (locus YCL061C, strain MRC1, hits give low values) was 0.0708 (active). The normalized growth (locus YCL069W, strain vba3, hits give low values) was 0.0675 (active), the normalized growth (locus YCR088W, strain abp1, hits give low values) was 0.0687 (active) and the normalized growth (locus YDL005C, strain med2, hits give low values) was 0.0837 (active). The normalized growth (locus YDL040C, strain nat1, hits give low values) was 0.0677 (active), the normalized growth (locus YDR001C, strain nth1, hits give low values) was 0.0651 (active) and the normalized growth (locus YDR069C, strain doa4, hits give low values) was 0.0731 (active). For the same compound, the normalized growth (locus YDR137W, strain rgp1, hits give low values) was 0.816 (active), the normalized growth (locus YDR159W, strain sac3, hits give low values) was 0.817 (active) and the normalized growth (locus YDR195W, strain ref2) was 0.72 (active). For the same compound, the normalized growth (locus YDR297W, strain sur2, hits give low values) was 0.0653 (active), the normalized growth (locus YDR334W, strain swr1, hits give low values) was 0.0709 (active) and the normalized growth (locus YDR335W, strain msn5, hits give low values) was 0.0705 (active). For the same compound, the normalized growth (locus YDR392W, strain spt3, hits give low values) was 0.11 (active), the normalized growth (locus YEL003W, strain gim4, hits give low values) was 0.0616 (active) and the normalized growth (locus YEL037C, strain rad23, hits give low values) was 0.0635 (active). For the same compound, the normalized growth (locus YEL061C, strain CIN8 (second series), hits give low values) was 0.0685 (active), the normalized growth (locus YER015W, strain faa2, hits give low values) was 0.0696 (active) and the normalized growth (locus YER016W, strain bim1, hits give low values) was 0.0673 (active). For the same compound, the normalized growth (locus YER111C, strain swi4, hits give low values) was 0.984, the normalized growth (locus YER155C, strain BEM2 (second series), hits give low values) was 0.101 (active) and the normalized growth (locus YFR010W, strain ubp6, hits give low values) was 0.0771 (active). For the same compound, the normalized growth (locus YGL167C, strain pmr1, hits give low values) was 0.0844 (active), the normalized growth (locus YGL173C, strain kem1, hits give low values) was 0.0767 (active) and the normalized growth (locus YGL227W, strain vid30, hits give low values) was 0.0694 (active). For the same compound, the normalized growth (locus YGL240W, strain doc1, hits give low values) was 0.087 (active), the normalized growth (locus YGL253W, strain hxk2, hits give low values) was 0.0606 (active) and the normalized growth (locus YHR013C, strain ard1, hits give low values) was 0.118 (active). The normalized growth (locus YHR027C, strain rpn1, hits give low values) was 0.0722 (active), the normalized growth (locus YHR030C, strain SLT2, hits give low values) was 0.114 (active) and the normalized growth (locus YHR079C, strain IRE1, hits give low values) was 0.132 (active). The normalized growth (locus YHR142W, strain chs7, hits give low values) was 0.0821 (active), the normalized growth (locus YJL092W, strain hpr5, hits give low values) was 0.066 (active) and the normalized growth (locus YJL095W, strain BCK1 (second series), hits give low values) was 0.0647 (active). For the same compound, the normalized growth (locus YJL095W, strain BCK1, hits give low values) was 0.118 (active), the normalized growth (locus YJL115W, strain asf1, hits give low values) was 0.0821 (active) and the normalized growth (locus YJL129C, strain trk1, hits give low values) was 0.965. For the same compound, the normalized growth (locus YJL154C, strain vps35, hits give low values) was 0.0659 (active), the normalized growth (locus YJL164C, strain tpk1, hits give low values) was 0.076 (active) and the normalized growth (locus YJL166W, strain qcr8, hits give low values) was 0.0693 (active). The normalized growth (locus YJL187C, strain SWE1, hits give low values) was 0.0656 (active), the normalized growth (locus YJR066W, strain TOR1, hits give low values) was -0.00728 (active) and the normalized growth (locus YKL160W, strain elf1, hits give low values) was 0.0955 (active). The normalized growth (locus YKR026C, strain gcn3, hits give low values) was 0.0721 (active), the normalized growth (locus YKR091W, strain srl3, hits give low values) was 0.0686 (active) and the normalized growth (locus YLL001W, strain dnm1, hits give low values) was 0.0682 (active). The normalized growth (locus YLL026W, hits give low values) was 0.065 (active), the normalized growth (locus YLL041C, strain sdh2, hits give low values) was 0.0651 (active) and the normalized growth (locus YLR027C, strain aat2, hits give low values) was 0.0649 (active). For the same compound, the normalized growth (locus YLR113W, strain HOG1, hits give low values) was 0.129 (active), the normalized growth (locus YLR221C, strain rsa3, hits give low values) was 0.0719 (active) and the normalized growth (locus YLR258W, strain gsy2, hits give low values) was 0.0692 (active). The normalized growth (locus YLR262C, strain YPT6 (second series), hits give low values) was 0.0889 (active), the normalized growth (locus YLR320W, strain mms22, hits give low values) was 0.0961 (active) and the normalized growth (locus YLR342W, strain FKS1, hits give low values) was 0.0745 (active). The normalized growth (locus YLR357W, strain rsc2, hits give low values) was 0.136 (active), the normalized growth (locus YLR370C, strain arc18, hits give low values) was 0.0692 (active) and the normalized growth (locus YLR384C, strain iki3, hits give low values) was 0.0665 (active). For the same compound, the normalized growth (locus YML120C, strain ndi1, hits give low values) was 0.928, the normalized growth (locus YMR058W, strain fet3, hits give low values) was 0.0663 (active) and the normalized growth (locus YMR125W, strain sto1, hits give low values) was 0.0829 (active). For the same compound, the normalized growth (locus YMR129W, hits give low values) was 0.0652 (active), the normalized growth (locus YMR205C, strain PFK2, hits give low values) was 0.0948 (active) and the normalized growth (locus YMR231W, strain pep5, hits give low values) was 0.0753 (active). The normalized growth (locus YNL071W, strain lat1, hits give low values) was 0.0684 (active), the normalized growth (locus YNL183C, strain NPR1, hits give low values) was 0.021 (active) and the normalized growth (locus YNL209W, strain ssb2, hits give low values) was 0.0691 (active). For the same compound, the normalized growth (locus YNL248C, strain rpa49, hits give low values) was 0.0871 (active), the normalized growth (locus YNL322C, strain KRE1 (second series), hits give low values) was 0.0721 (active) and the normalized growth (locus YNR049C, strain mso1, hits give low values) was 0.0642 (active). The normalized growth (locus YOR001W, strain rrp6, hits give low values) was 0.0755 (active), the normalized growth (locus YOR070C, strain gyp1, hits give low values) was 0.0663 (active) and the normalized growth (locus YOR080W, strain dia2, hits give low values) was 0.104 (active). For the same compound, the normalized growth (locus YOR083W, strain WHI5, hits give low values) was 0.0727 (active), the normalized growth (locus YOR106W, strain vam3, hits give low values) was 0.0721 (active) and the normalized growth (locus YOR231W, strain MKK1, hits give low values) was 0.129 (active). The normalized growth (locus YOR265W, strain rbl2, hits give low values) was 0.0661 (active), the normalized growth (locus YOR270C, strain vph1, hits give low values) was 0.108 (active) and the normalized growth (locus YOR290C, strain snf2, hits give low values) was 0.963. For the same compound, the normalized growth (locus YPL051W, strain arl3, hits give low values) was 0.0733 (active), the normalized growth (locus YPL078C, strain atp4, hits give low values) was 0.852 (active) and the normalized growth (locus YPL106C, strain sse1, hits give low values) was 0.116 (active). For the same compound, the normalized growth (locus YPL240C, strain hsp82, hits give low values) was 0.0634 (active) and the normalized growth (locus YPL256C, strain CLN2, hits give low values) was 0.147 (active).
